In all, about 360,000 compounds went through this assay and about 16,000 (4.4%) were called active. Roughly 9% stayed inconclusive and do not appear here. The call rests on the fitted dose curve; in most records, active means well fitted inhibition curve with a large enough effect; inconclusive means small, poorly fitted or top-dose-only effect; inactive means no such curve, though single readings can be large or run the other way. Shown is part of a subset that was picked to be rich in actives. A call without a number means that no potency is given here.
Potency means the concentration at half of the fitted maximal effect.

The target of the test is Bromodomain adjacent to zinc finger domain protein 2B (Homo sapiens) (UniProt Q9UIF8). As to the kind of experiment: qHTS Assay for Inhibitors of BAZ2B. Further: nearly all actives have a fitted effect of over 60% in size. The settings on record: AlphaScreen BAZ2B-H3K14Ac peptide displacement; series mostly up to 114 µM. In outline: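 BAZ2B 50 nM plus b-H3(5-23)K14Ac 50 nM, PBS pH 7.4/0.01% Tween-20, 30 min RT; compound added (max 110 uM), 30 min RT; streptavidin donor/Ni-chelate acceptor beads 10 ug/mL final, 20 min dark; AlphaScreen read.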
Sequence of Bromodomain adjacent to zinc finger domain protein 2B (Homo sapiens) (Q9UIF8 whole entry, looked up, the tested form may be a part): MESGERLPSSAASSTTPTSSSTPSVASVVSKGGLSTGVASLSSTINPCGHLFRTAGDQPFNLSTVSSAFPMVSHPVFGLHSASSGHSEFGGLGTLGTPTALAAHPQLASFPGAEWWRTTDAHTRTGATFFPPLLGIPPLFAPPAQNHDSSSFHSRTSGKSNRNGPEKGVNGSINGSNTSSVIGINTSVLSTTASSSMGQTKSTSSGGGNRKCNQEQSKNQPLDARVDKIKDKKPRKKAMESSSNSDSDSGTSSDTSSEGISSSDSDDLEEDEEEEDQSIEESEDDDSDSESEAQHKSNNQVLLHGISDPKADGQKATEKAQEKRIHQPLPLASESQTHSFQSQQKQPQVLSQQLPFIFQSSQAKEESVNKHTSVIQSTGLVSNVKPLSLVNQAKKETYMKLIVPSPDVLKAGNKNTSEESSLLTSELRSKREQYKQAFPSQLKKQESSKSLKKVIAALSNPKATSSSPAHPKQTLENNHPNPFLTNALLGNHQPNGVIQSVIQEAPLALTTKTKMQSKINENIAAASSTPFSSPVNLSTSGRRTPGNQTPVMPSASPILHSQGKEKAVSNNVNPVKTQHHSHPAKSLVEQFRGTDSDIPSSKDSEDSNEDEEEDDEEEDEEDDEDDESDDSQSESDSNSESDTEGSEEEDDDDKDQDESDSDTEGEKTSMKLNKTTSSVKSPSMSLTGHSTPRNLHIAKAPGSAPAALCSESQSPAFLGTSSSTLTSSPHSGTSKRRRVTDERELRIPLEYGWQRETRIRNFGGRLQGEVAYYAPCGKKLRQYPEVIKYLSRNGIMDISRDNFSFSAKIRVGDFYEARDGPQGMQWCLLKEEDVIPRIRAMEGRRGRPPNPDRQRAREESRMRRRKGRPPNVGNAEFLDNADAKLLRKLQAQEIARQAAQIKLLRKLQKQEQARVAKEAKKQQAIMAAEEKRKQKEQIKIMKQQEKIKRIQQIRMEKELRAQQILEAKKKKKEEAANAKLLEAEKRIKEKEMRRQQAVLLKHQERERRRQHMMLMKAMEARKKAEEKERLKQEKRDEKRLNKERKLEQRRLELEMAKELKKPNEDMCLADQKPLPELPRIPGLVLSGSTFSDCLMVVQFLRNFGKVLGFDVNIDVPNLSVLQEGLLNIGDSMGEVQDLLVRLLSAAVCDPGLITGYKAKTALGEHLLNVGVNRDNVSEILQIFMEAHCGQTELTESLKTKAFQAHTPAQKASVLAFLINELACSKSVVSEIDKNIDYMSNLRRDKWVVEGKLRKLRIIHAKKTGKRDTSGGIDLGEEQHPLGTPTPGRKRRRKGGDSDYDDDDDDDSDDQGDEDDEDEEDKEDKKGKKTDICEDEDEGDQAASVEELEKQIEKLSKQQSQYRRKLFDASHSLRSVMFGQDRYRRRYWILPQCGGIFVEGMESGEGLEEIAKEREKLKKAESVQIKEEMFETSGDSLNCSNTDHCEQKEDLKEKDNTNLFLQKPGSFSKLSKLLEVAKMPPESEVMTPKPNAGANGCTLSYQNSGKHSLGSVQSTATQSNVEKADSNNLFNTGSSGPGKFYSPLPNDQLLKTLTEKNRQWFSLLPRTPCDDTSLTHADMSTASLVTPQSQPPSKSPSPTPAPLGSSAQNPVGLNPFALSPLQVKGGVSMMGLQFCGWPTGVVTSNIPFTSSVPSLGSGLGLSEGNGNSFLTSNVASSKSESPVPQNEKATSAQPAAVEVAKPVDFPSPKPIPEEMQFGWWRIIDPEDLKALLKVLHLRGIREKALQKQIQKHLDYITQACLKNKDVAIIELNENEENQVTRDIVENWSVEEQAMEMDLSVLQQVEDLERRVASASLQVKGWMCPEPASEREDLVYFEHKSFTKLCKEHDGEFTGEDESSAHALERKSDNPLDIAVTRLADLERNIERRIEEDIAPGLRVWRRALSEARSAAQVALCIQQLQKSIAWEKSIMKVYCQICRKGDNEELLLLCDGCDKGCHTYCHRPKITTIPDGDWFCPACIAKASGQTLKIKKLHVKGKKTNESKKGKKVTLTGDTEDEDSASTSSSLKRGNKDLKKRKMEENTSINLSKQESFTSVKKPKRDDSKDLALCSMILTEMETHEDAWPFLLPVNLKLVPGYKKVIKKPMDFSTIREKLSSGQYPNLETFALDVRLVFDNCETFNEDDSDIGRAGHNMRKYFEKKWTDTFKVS
Turning to `CCC(=O)N1c2ccccc2CC1C(=O)N1CCN(c2ccccc2)CC1` (centres undefined), the Potency entry is “inactive”.

Regarding `Cc1c(C)n(Cc2ccc(Cl)cc2)c2ccc(C(=O)N3CCN(c4ccccc4F)CC3)cc12`, the Potency result is “inactive”.

Consider `CCOCCCNCc1cc(Br)ccc1OCC`, for which the Potency entry was “inactive”. As to `COc1ccc2oc(=O)cc(CN3CCOCC3)c2c1`, the Potency result was “inactive”. The result for `C#CCOCCOCCOCCNc1nc(N2CCN(C(=O)[C@H](CCC(=O)O)n3cc(C(N)CO)nn3)CC2)nc(N2CCN(C(=O)[C@H](Cc3ccc(O)cc3)n3cc(C(N)[C@H](C)CC)nn3)CC2)n1` (some centres undefined) reads 39.8 µM (active); that for `COc1ccc(OCC(=O)Nc2ccc(N3CCC(C)CC3)cc2)cc1`, “inactive”; that for `Nc1ccc(C(=O)NCc2ccccc2)cc1`, “inactive”. Regarding `CCCn1c(=N)c(C(=O)NCc2ccccc2)cc2c(=O)n3cccc(C)c3nc21`, the Potency entry was “inactive”. The result for `Cc1cccc(N=Nc2c(O)[nH]c3ccc(F)cc23)c1` reads “inactive”. In the case of `CC1CC(=S)Nc2ccccc2N1Cc1ccccc1` (centres undefined), the Potency was 39.8 µM (active). With `O=C(CC(c1cccs1)N1Cc2ccccc2C1=O)Nc1ccc(F)cc1F` (centres undefined) the entry was “inactive”. The result for `Cc1oc2cc(Br)c(O)c(Br)c2c1C(=O)c1ccccc1` reads “inactive”; that for `O=C(NCCCn1ccnc1)c1cc(Br)c(Br)s1`, “inactive”; that for `Oc1c(C(c2ccccc2Cl)N2CCOCC2)sc2nc(-c3ccco3)nn12` (centres undefined), “inactive”.

`CCc1nc2nc(C)cc(Nc3ccc(F)c(Cl)c3)n2n1`: the Potency entry is “inactive”. The result for `Cc1ccc(CN2CCC(CNC(=O)c3cnn(-c4ccc(C)cc4)c3C3CCN(C(=O)OC(C)(C)C)CC3)CC2)cc1` reads “inactive”; that for `COc1ccccc1Cc1nc2ccccc2nc1SCC(=O)N1CCCc2ccccc21`, “inactive”. Turning to `Cc1cc(C)c2sc(NC(=O)c3ccc(S(=O)(=O)N4CCCC4)cc3)nc2c1`, the Potency result was “inactive”. For `Cc1ccc(Cc2nc3ccccc3nc2SCC(=O)Nc2cccc(C(F)(F)F)c2)cc1`, the Potency entry was “inactive”.

Consider `Cc1cc2nc(C)n(CCCNC(=O)Nc3ccccc3)c2cc1C`, for which the Potency entry was “inactive”. With `COc1ccc(-n2cc(-c3ccccc3)c3c(=S)nc[nH]c32)cc1` the figure was 79.4 µM (active); with `CCOc1ccccc1CNCc1c(C(=O)O)c(C)n(Cc2ccc(C)cc2)c1C`, “inactive”; with `CCSc1nnc(NC(=O)c2cc(=O)c3cc(C)c(C)cc3o2)s1`, “inactive”. `O=C(NCc1ccccc1)c1cccc(NC(=O)N2CCSc3ncccc32)c1`: the Potency result was “inactive”. With `COc1ccc(-c2nc(S(=O)(=O)c3ccccc3)c(N3CCCCC3)o2)cc1`, the Potency result is “inactive”.

`O=C(NCCc1ccccc1)c1ccc2c(c1)N(Cc1ccccc1)C(=O)c1ccccc1S2(=O)=O`: the Potency entry was “inactive”.

As for `O=C(N/N=C/c1c[nH]c2ccccc12)c1ccccc1O`, the Potency entry is “inactive”. Turning to `Cc1ccccc1CCNC(=O)C1CCN(c2nc3ccccc3nc2C(F)(F)F)CC1`, the Potency result was “inactive”. For the compound `CCc1ccc(C(=O)CC2(O)C(=O)N(CCc3ccccc3)c3ccc(Br)cc32)cc1` (centres undefined), the Potency entry was “inactive”. With `Cc1cccc(C2c3[nH]c4ccccc4c3CCN2C(=O)c2cc(-c3cccn3C)n[nH]2)n1` (centres undefined) the figure was 12.6 µM (active); with `NS(=O)(=O)c1cccc(NC(=O)CN2CCCc3ccccc32)c1`, “inactive”; with `Cc1ccc(NC(=O)NC(C)c2c(-n3cccc3)sc(C)c2C)c(C)c1` (centres undefined), “inactive”.

Take `O=C(NCC(c1ccc(Cl)cc1)N1CCOCC1)c1ccccc1F` (centres undefined): the Potency result was “inactive”. `Cc1ccc(C(=O)OCc2nc(N)nc(Nc3ccccc3C)n2)cc1`: the Potency result was “inactive”. The result for `CC1CCN(CC(O)COc2ccc(C(=O)c3ccccc3)cc2)CC1` (centres undefined) reads “inactive”. With `Cc1ccc(SCC(=O)Nc2ncc(C)s2)cc1`, the Potency result was “inactive”. As for `N#Cc1ccccc1CN1C(=O)S/C(=C/c2cccn2-c2cccc(C(=O)O)c2)C1=O`, the Potency is 25.1 µM (active).

With `O=C(CNCCC1=CCCCC1)Nc1ccccc1N1CCCCCC1`, the Potency was 56.2 µM (active). The result for `COC(=O)c1ccc(NC(=O)c2cnn(-c3ccc(Cl)cc3)c2C2CCN(C(=O)OC(C)(C)C)CC2)cc1` reads “inactive”; that for `Cc1nc2nc(NCc3cccc(Br)c3)[nH]n2c(=O)c1Cc1ccccc1`, “inactive”. The result for `CCOc1ccccc1NC(=O)c1ccc2c(c1)CCN2S(=O)(=O)c1ccc(C)cc1` reads “inactive”. With `CCOc1ccccc1/C=c1\sc2nc(-c3ccco3)nn2c1=O` the figure was 50.1 µM (active); with `O=[N+]([O-])c1ccccc1OCCCCN1CCCCC1`, “inactive”; with `COc1ccc(Cl)cc1NC(=O)CN(C)C(=O)c1cc2ccccc2cc1OC`, “inactive”. `CCCn1c2ccccc2c2cnn(CC(=O)NCC3CCN(Cc4ccc(C)cc4)CC3)c(=O)c21`: the Potency result is “inactive”. The result for `COCCn1c(SCC(=O)c2cc(C)ccc2C)nc2cc(C(=O)NC3CCCC3)ccc2c1=O` reads “inactive”. Regarding `O=C(NCCc1ccco1)c1nn(Cc2ccccc2)c(=O)c2ccccc12`, the Potency is 50.1 µM (active). In the case of `C/C(=N\NC(=O)c1ccccc1F)c1ccccn1`, the Potency is 20 µM (active). With `CCc1nnc(NC(=O)c2ccc(S(=O)(=O)NC3CCCCC3)cc2)s1` the entry was “inactive”; with `Cc1ccc(C(=O)NC(=S)Nc2ccc(N3CCOCC3)cc2)cc1`, 14.1 µM (active); with `COc1ccccc1C(=O)NCCn1cc(SCc2ccccc2Cl)c2ccccc21`, “inactive”.

On to `CC(=O)c1sc(N2C(=O)c3oc4ccccc4c(=O)c3C2c2ccc(C)cc2)nc1C` (centres undefined), for which the Potency result is “inactive”. With `CC1Cc2ccccc2N1CC(=O)Nc1ccc(S(N)(=O)=O)cc1` (centres undefined), the Potency is 79.4 µM (active). The result for `O=C(CN1C(=O)C2C3C=CC(C3)C2C1=O)NCCc1ccccc1Cl` (centres undefined) reads “inactive”. The result for `NC(=O)C1=C[C@H](c2csc3ccccc23)C[C@H](OCc2ccc(CO)cc2)O1` reads “inactive”; that for `CCN1C(=S)N[C@@H](c2cccc(C(F)(F)F)c2)C(C(=O)OC)=C1C`, 50.1 µM (active); that for `COc1ccc(S(=O)(=O)NCC(c2ccc(C)cc2)N2CCN(C)CC2)cc1OC` (centres undefined), “inactive”. The result for `CCOc1ccc(Nc2nc(Cl)nc(N3CCN(c4ccc(OC)cc4)CC3)n2)cc1` reads 8.91 µM (active); that for `O=C(c1ccc(S(=O)(=O)N2CCOCC2)cc1)N1CCN(c2ccccc2)CC1`, “inactive”. As to `O=C(NCCCN1CCOCC1)c1cc2c(s1)CCC2`, the Potency result is “inactive”. With `O=C(Nc1ccc(F)cc1F)c1ccc2c(=O)n3c(nc2c1)CCCCC3` the entry was “inactive”; with `O=C(Nc1cccc2cccnc12)c1cccc(N2C(=O)CCC2=O)c1`, “inactive”; with `Clc1cccc(-n2ncc3c(NCCc4ccccc4)ncnc32)c1`, “inactive”. Consider `CN1CCN(c2ccc(NC(=O)c3ccccc3)cc2)CC1`, for which the Potency entry is “inactive”.

The record behind these values is PubChem BioAssay AID504333 (National Center for Advancing Translational Sciences (NCATS), 2011).
